Screening data as filed in PubChem BioAssay.
Most compounds without a hit are left out; they make up all but 1.2% or so of the library.
RGS16-Gao: RGS16-Galphao interaction regulator (human); bead-based flow cytometry RGS16-Galphao binding, fluorescence; actives lie on both sides; binding response (% of control), % at 10 µM; 0.38% of 220,000 active;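 note: Galphao activated by GDP with aluminum fluoride before binding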
RGS7-Gao: regulators of human RGS7-Galphao interaction; 0.35% of 220,000 active; Multiplexed bead flow cytometry, RGS7-Galphao binding; actives lie on both sides; binding response (% of control), % at 10 µM; in the data active = binding response below about 49% or above about 150%; inconclusive = no clear call, values can overlap the other calls; inactive = in between;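 note: fluorescent Galphao held in activated GDP-AlF4 state binding bead-coupled RGS7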
Target sequence (P09471 whole entry, looked up): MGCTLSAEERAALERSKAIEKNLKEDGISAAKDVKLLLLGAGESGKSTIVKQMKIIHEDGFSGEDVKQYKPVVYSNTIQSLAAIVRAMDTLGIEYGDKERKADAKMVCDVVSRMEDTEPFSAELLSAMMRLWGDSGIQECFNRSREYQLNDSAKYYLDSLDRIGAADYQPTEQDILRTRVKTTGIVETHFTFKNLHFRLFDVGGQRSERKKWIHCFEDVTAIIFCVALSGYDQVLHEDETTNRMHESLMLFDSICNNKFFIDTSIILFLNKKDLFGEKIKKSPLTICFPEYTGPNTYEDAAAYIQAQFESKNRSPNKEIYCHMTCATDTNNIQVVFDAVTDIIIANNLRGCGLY
RGS4-Gao reg: modulates binding of RGS4 to human Galphao | P09471 | Multiplexed bead flow cytometry; actives lie on both sides | binding response (% of control), % at 10 µM | 0.33% of 220,000 active; in the data active = binding response below about 49% or above about 150%; inactive = in between;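 note: fluorescent Galphao activated with aluminum fluoride binding bead-coupled RGS4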
Avidin fluor: avidin bead compound fluorescence profile; Avidin beads, compound fluorescence 488/530 nm, flow cytometry; hits give high values; 0.38% of 220,000 active; fluorescence (KMESF) at 10 µM; AID 1775; in the data active = fluorescence above about 47
RGS8-Gao reg: human RGS8-Galphao interaction regulation | P09471 | multiplexed bead flow cytometry, RGS8-Galphao binding; actives lie on both sides | response (percent of control binding), % at 10 µM | 0.34% of 220,000 active; in the data active = response below about 60% or above about 140%; inactive = in between;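 note: Galphao activated as the GDP aluminium fluoride complex binding bead-coupled RGS8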
GSH bead fluor: GSH bead compound fluorescence profile; GSH beads flow cytometry, compound fluorescence 488/530 nm; hits give high values; 0.25% of 190,000 active; fluorescence (KMESF) at 10 µM; in the data active = fluorescence above about 89;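 note: glutathione beads carrying GST-tagged Bcl family fusion proteins plus one bare bead set; values are compound well signal with DMSO vehicle wells as background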
RGS-Gao: modulates binding between human RGS4 and Galphao | shares compounds with RGS16-Gao | multiplexed bead flow cytometry, RGS–Galpha-o binding | RGS4–Galpha-o binding response, % at 10 µM | 99% of 1,600 active | AID 1504;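 note: fluorescently labeled Galpha-o bound to GDP with aluminium fluoride binding biotinylated RGS beads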
Target sequence (P09471 whole entry, looked up): as above
Target sequence (P49798 whole entry, looked up): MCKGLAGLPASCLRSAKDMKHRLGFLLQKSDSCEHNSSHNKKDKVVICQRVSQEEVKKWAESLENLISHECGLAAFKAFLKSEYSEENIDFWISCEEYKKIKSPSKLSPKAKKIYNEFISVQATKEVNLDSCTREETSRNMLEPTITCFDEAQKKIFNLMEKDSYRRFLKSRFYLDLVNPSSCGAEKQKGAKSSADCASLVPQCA
Avidin counter: interferes with biotinylated probe binding to avidin beads; shares compounds with RGS16-Gao; streptavidin beads, fluorescein-biotin binding, flow cytometry; inhibition, % at 10 µM; 1,700 tested, under 10 active; AID 1783;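 active = inhibition above 50%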;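 note: median green fluorescence of gated singlet beads compared with DMSO control wells; 0% = DMSO wells and 100% = complete loss of bead fluorescence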
RGS8-Gao confirm: RGS8-Galphao interaction regulation, single point confirmation; shares compounds with RGS16-Gao; bead-based flow cytometry RGS8-Galphao binding, fluorescence; actives lie on both sides; binding response (% of control), % at 10 µM; 3% of 1,700 active; in the data active = binding response below about 72% or above about 130%; inactive = in between;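 note: Galphao activated as GDP AlF4 complex before binding bead RGS8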
RGS7-Gao single: confirmation of regulators of human RGS7-Galphao interaction | shares compounds with RGS16-Gao | bead-based flow cytometry RGS7-Galphao binding; actives lie on both sides | response (percent of control binding), % at 10 µM | 7.8% of 1,700 active | AID 1837; in the data active = response below about 75% or above about 130%; inactive = in between;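 note: fluorescent Galphao activated with GDP and aluminum fluoride binding bead-coupled RGS7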
RGS16-Gao conf: confirmation of regulators of human RGS16-Galphao interaction. bead-based flow cytometry, RGS16-Galphao binding; actives lie on both sides. AID 1838. shares compounds with RGS16-Gao. response (% of control binding), % at 10 µM. 4% of 1,700 active; in the data active = response below about 74% or above about 130%; inactive = in between;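 note: Galphao activated as the GDP aluminium fluoride complex binding bead-coupled RGS16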
RGS4-Gao single: RGS4-Galphao interaction regulation, single point confirmation; 4% of 1,700 active; RGS4-Galphao binding, multiplexed bead flow cytometry; actives lie on both sides; shares compounds with RGS16-Gao; binding response (% of control), % at 10 µM; in the data active = binding response below about 74% or above about 130%; inactive = in between
RGS19-Gao conf: confirmation of regulators of human RGS19-Galphao interaction; shares compounds with RGS16-Gao; bead-based flow cytometry RGS19-Galphao binding; actives lie on both sides; response (percent of control binding), % at 10 µM; 5% of 1,700 active; in the data active = response below about 50% or above about 160%; inactive = in between;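 note: 100% = no compound control and 0% = blank background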
* = called active by the depositor; i = inactive; u = inconclusive; x = no result given; [ ] = another dose, or the depositor's remark. Unless noted, the rule behind the calls is not given here.

SMILES | RGS16-Gao | RGS7-Gao | RGS4-Gao reg | Avidin fluor | RGS8-Gao reg | GSH bead fluor | Avidin counter | RGS8-Gao confirm | RGS7-Gao single | RGS16-Gao conf | RGS4-Gao single | RGS19-Gao conf | others
CN(Cc1ccc(F)cc1)C(=O)c1ccc2c(c1)NC(=O)CS2 | 104.5 | 170.6*[activator] | 116.3 | 65* | 98.6 | 24 | 2.0 | 100.3 | 96.7 | 98.2 | 99.3 | 94.2 | RGS-Gao=116.3*
CCCCc1ccc(NC(=O)CN2NS(=O)(=O)c3ccccc3C2=O)cc1 | -6.9* | 88.0 | 86.6 | 5 | 81.2 | 12 | x | x | x | x | x | x | RGS-Gao=86.6*
CC(=O)N1CCN(C(=S)NCc2ccccc2)CC1 | 256.9*[activator] | 106.3 | 109.7 | 6 | 138.4 | 16 | -2.0 | 99.3 | 102.1 | 97.2 | 97.4 | 93.7 | RGS-Gao=109.7*
CC(C)NC(=O)CSc1nnc(-c2ccc3ncccc3c2)n1C | 99.1 | u | 102.0 | 7 | 98.8 | x | x | x | x | x | x | x
O=C(NNC(=O)C1CC(c2cccs2)=NO1)NC1CCCCC1 (stereo not drawn) | 99.9 | 97.2 | 98.0 | 21 | 97.6 | 13 | x | x | x | x | x | x
COc1ccc(N=C2S/C(=C\c3ccc(OCC(=O)O)cc3)C(=O)N2CCc2c[nH]c3ccccc23)cc1 | 100.7 | 95.7 | 96.4 | 11 | 99.7 | 27 | x | x | x | x | x | x
COc1ccc(N(CC(=O)Nc2cc(C)on2)S(=O)(=O)c2cc(C)ccc2C)cc1 | 92.8 | 99.1 | 100.2 | 26 | 97.2 | 25 | x | x | x | x | x | x
CC(NC(=O)c1cncc(Br)c1)c1ccc(S(N)(=O)=O)cc1 (stereo not drawn) | 101.8 | 98.6 | 104.8 | 8 | 103.9 | 71 | x | x | x | x | x | x
CC(CNCC1CCCO1)COc1cccc2ccccc12 (stereo not drawn) | i | 126.9 | 116.6 | 3 | 175.5*[activator] | 30 | 2.6 | 103.2 | 98.7 | 106.6 | 100.7 | 112.3 | RGS-Gao=116.6*
CNc1nc(-c2ccc3c(c2)CCN3C(=O)c2ccccc2C)cs1 | 109.2 | 55.7 | 83.8 | 3 | 59.5* | 18 | -0.1 | 102.3 | 102.3 | 101.9 | 101.4 | 97.9 | RGS-Gao=83.8*
CCCn1c(N2CCN(C)CC2)nc2c1c(=O)[nH]c(=O)n2C | 99.2 | 100.7 | 105.5 | 11 | 101.9 | 19 | x | x | x | x | x | x
CC(=O)Nc1ccccc1NS(=O)(=O)c1ccccc1[N+](=O)[O-] | 123.5 | 401.2*[activator] | 158.2*[activator] | 204* | 99.7 | 10 | 3.0 | 104.2 | 101.7 | 99.7 | 102.6 | 106.5
CC(C)c1cc(C(=O)OCC(=O)NC(=O)NCc2ccco2)c(O)c(C(C)C)c1 | 104.9 | u | 102.6 | 9 | 101.4 | 9 | x | x | x | x | x | x
O=C(O)c1ccc(/C=N/N2CCN(Cc3ccc(Cl)cc3)CC2)cc1 | 262.3 | 125.4 | 116.5 | 14 | 148.2*[activator] | 12 | -1.6 | 97.5 | 82.5 | 92.6 | 91.4 | 82.8 | RGS-Gao=116.5*
OCCCN1CCN(CCCOc2ccccc2-c2ccccc2)CC1 | 178.9*[activator] | 109.5 | 106.9 | 13 | 116.2 | 6 | 1.3 | 101.6 | 103.2 | 103.9 | 104.3 | 95.3 | RGS-Gao=106.9*
N#CC1=C(N)OC2=C(CC/C2=C\c2ccccc2Cl)C1c1ccccc1Cl (stereo not drawn) | 102.8 | 100.6 | 103.6 | 11 | 99.8 | 10 | x | x | x | x | x | x
O=C(COC(=O)c1ccco1)NCc1ccc2c(c1)OCO2 | 30.3 | u | 34.3* | 2 | 41.3* | x | -0.2 | 112.1 | 114.9 | 109.6 | 112.0 | 98.2
Cc1c(-c2n[nH]c(=S)n2-c2ccc(Br)cc2)nnn1-c1ccc(Cl)cc1 | 103.3 | x | 109.9 | x | 102.5 | 14 | -1.9 | 85.6 | 98.2 | 86.2 | 89.5 | 66.9
COC(=O)CCCNC(=O)c1ccccn1 | 112.8 | 231.1*[activator] | 119.7 | 229* | 92.9 | 7 | 4.4 | 93.6 | 86.0 | 90.1 | 88.4 | 126.5 | RGS-Gao=119.7*
Cc1ccc(C(=O)NCC(=O)Nc2cccc(C(F)(F)F)c2)cc1 | 100.5 | 97.8 | 97.6 | 21 | 100.2 | 14 | x | x | x | x | x | x
O=C(COC(=O)c1cc(S(=O)(=O)N2CCc3ccccc3C2)ccc1Cl)NCc1ccco1 | 93.0 | 95.7 | 93.9 | 6 | 95.9 | 4 | x | x | x | x | x | x
Cc1ccc(NC(=S)N2CCN(C)CC2)c(C)c1 | 186.1*[activator] | 105.4 | 106.7 | 10 | 115.4 | 13 | 1.3 | 102.0 | 104.8 | 102.5 | 103.5 | 120.5 | RGS-Gao=106.7*
COc1ccccc1NC(=O)CN1CCN(CC(=O)Nc2ccc3c(c2)OCO3)CC1 | 347.8 | 112.3 | 119.0 | 4 | 142.1*[activator] | 57 | x | x | x | x | x | x | RGS-Gao=119.0*
c1ccc(-c2noc(CC3CCCCC3)n2)nc1 | 111.3 | 100.6 | 100.5 | 9 | 101.9 | 23 | x | x | x | x | x | x
O=[N+]([O-])c1ccc2[nH]c3nc4ccccc4nc3c2c1 | 95.0 | u | 89.9 | 5 | 102.4 | x | x | x | x | x | x | x
SMILES | RGS16-Gao | RGS7-Gao | RGS4-Gao reg | Avidin fluor | RGS8-Gao reg | GSH bead fluor | Avidin counter | RGS8-Gao confirm | RGS7-Gao single | RGS16-Gao conf | RGS4-Gao single | RGS19-Gao conf | others
COc1ccc(Cl)cc1/C=C(\C#N)C(N)=O | 104.8 | 103.3 | 102.1 | 11 | 99.8 | 10 | x | x | x | x | x | x
CCOC(=O)c1c(-c2cccs2)csc1NC(=O)CN(CC)CC | 38.2 | 41.9* | 45.5* | 2 | 54.6* | 27 | -1.3 | 99.4 | 94.9 | 99.2 | 95.0 | 105.3
CC(=O)N1CCCN(Cc2cn(-c3cccc(C)c3)nc2-c2cccc(F)c2)CC1 | 88.0 | u | 93.6 | 8 | 96.0 | x | x | x | x | x | x | x
CC(C)(C)NC(=O)NC(=O)COC(=O)c1cccc(F)c1 | 87.8 | 93.7 | 89.7 | 4 | 94.1 | 24 | x | x | x | x | x | x
CC1CCN(c2nnc(N3CCC(C)CC3)c3ccccc23)CC1 | 10.6* | 11.7* | 20.0* | 0 | 17.5* | 19 | 0.0 | 98.8 | 90.0 | 96.0 | 92.3 | 86.8
Cc1ccc(-c2csc3nnc(SCC(=O)Nc4nsc(-c5ccccc5)n4)n23)cc1 | x | x | x | x | x | 34 | 0.1 | 99.7 | 99.5 | 99.3 | 100.8 | 95.1
